Screens deposited in PubChem by National Center for Advancing Translational Sciences (NCATS).
ATXN2 expr inh = ATXN2 expression inhibition. HEK-293 ATXN2-luciferase reporter, luminescence, 24 h. Potency, µM (titrated, usually from 57 µM), for inactives: top-dose activity change, negative = inhibition, most hits filed as inhibitors. 360,000 tested, 0.72% active; note: % is set by controls: 0 for no effect and ±100 for the full control effect; nearly all actives have a fitted effect of over 55% in size
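qHTS (up to 57 uM final) was run with 24 h compound exposure of reporter cells at 37 °C. Each well was multiplexed: SteadyGlo luminescence measured ATXN2-luciferase expression after a fluorogenic Gly-Phe-AFC viability readout (25 uM final).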
RORgamma inh = blocks mouse ROR gamma transcriptional activity. P51450. Drosophila S2 Gal4-RORgamma UAS-luciferase reporter, 20 h. Potency, µM (series often up to 53.6 µM), for inactives: top-dose activity change, negative = inhibition, most hits filed as inhibitors. 310,000 tested, 5.4% active; note: % is set by controls: 0 for no effect and ±100 for the full control effect; nearly all actives have a fitted effect of over 60% in size
Target sequence (P51450 whole entry, looked up, the tested form may be a part): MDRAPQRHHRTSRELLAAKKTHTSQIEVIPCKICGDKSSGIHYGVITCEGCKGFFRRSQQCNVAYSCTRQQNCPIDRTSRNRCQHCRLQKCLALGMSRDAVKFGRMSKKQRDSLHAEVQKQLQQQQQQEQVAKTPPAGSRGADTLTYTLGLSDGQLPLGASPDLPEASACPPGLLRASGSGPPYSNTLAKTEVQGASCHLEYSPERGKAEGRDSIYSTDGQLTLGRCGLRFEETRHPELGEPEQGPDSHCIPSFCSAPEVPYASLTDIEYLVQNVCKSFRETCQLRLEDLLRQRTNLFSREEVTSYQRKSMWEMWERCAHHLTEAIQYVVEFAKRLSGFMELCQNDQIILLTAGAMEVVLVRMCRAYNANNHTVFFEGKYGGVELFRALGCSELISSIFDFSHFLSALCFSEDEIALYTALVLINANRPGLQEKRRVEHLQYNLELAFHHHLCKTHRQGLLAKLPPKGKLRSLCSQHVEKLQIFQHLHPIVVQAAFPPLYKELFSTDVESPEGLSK
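Luciferase reporter read in Schneider cells carrying Gal4-RORγ (mouse) and UAS-Photinus luciferase; cells given compound 1 h before 700 uM copper sulfate induction, then incubated 20 h at ambient temperature.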
HepG2 tox = HepG2 cytotoxicity, counter-screen for TGF-b inhibitors; HepG2 CAGA-GFP viability, ATP luminescence, 18 h; Potency, µM (titrated, usually from 46.1 µM), for the others: top-dose activity change, negative = cytotoxicity, actives largely listed as cytotoxic; 410,000 tested, 0.76% active; AID 588856
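CellTiter-Glo luminescence gave cytotoxicity after 18 hours at 37 degrees C. The cells were HepG2 CAGA-GFP in 1% FBS DMEM, stimulated with 500 pg/mL TGF-beta after compound addition. %Activity was normalised to no-cell wells (complete cell-killing) and DMSO (no toxicity), and curves were fitted and classified.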
S2 tox = cell viability loss in ATXN counter-screen; S2 cells (HEK-293 line with an ATXN2-luciferase reporter) viability, CellTiter-Fluor protease fluorescence, 24 h; Potency, µM (highest dose often 56.7 µM), actives largely listed as cytotoxic; 400,000 tested, 0.49% active; AID 651635; note: nearly all actives have a fitted effect of over 40% in size
Gal4-VP16 FLuc = counter-screen for ROR gamma inhibitors: Gal4-VP16 reporter; Drosophila S2 Gal4-VP16 UAS-luciferase, luminescence, 20 h; Potency, µM (top dose mostly 53.6 µM), for inactives: top-dose activity, negative = inhibition, actives largely listed as inhibitors; 310,000 tested, 3.5% active;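 note: Gal4-VP16 expression switched on by copper sulfate through the metallothionein promoter; % is set by controls: 0 for no effect and ±100 for the full control effect; nearly all actives have a fitted effect of over 50% in size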
TGFb inhibitor = inhibitors of TGF-b signaling | HepG2 CAGA-GFP TGF-b/SMAD3 reporter, GFP fluorescence, 18 h; TGF-beta stimulated, 500 pg/mL final | Potency, µM (doses to about 46.1 µM), without a hit: at the top dose activity, negative = inhibition, most hits filed as inhibitors | 410,000 tested, 1.2% active | AID 588855; note: % is set by controls: 0 for no effect and ±100 for the full control effect; nearly all actives have a fitted effect of over 65% in size
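Inhibition was scored as loss of TGF-beta-induced (500 pg/mL final, 18 hours, 37 degrees C) GFP in HEPG2 cells carrying a CAGA-GFP reporter, in DMEM with 1% FBS. Well GFP was summed per cell; Activity was normalised to unstimulated and stimulated DMSO wells, then concentration-response fitting.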
* = called active by the depositor; i = inactive; ? = inconclusive; · = no result shown; ! = not confirmed by another sample; [ ] = dose if it differs, or a comment. This is a sample that favours compounds with a hit; in the whole collection about 6.3% have one here. Calls come from the whole dose curve; as a rule, active = well fitted curve in the direction sought with a large enough effect; inconclusive = small, poorly fitted or top-dose-only effect, or another doubt; inactive = no such curve, though single readings can be large; an effect the other way counts as inactive or inconclusive. Potency is the fitted concentration of half-maximal effect.

SMILES | ATXN2 expr inh | RORgamma inh | HepG2 tox | S2 tox | Gal4-VP16 FLuc | TGFb inhibitor
S=C(NCc1ccc2c(c1)OCO2)NCc1ccc2c(c1)OCO2 | 0% | 16µM* | 9% | i | ? | 7%
O=C(N/N=C/c1cccn1-c1ccc([N+](=O)[O-])cc1)c1cccnc1 | -26% | ? | -18% | i | 10µM* | ?
Cc1ccc(/C=N/n2c(-c3ccccn3)n[nH]c2=S)o1 | · | ? | -11% | · | 3% | -10%
COc1ccc(C(C[N+](=O)[O-])c2c(C)[nH]n(-c3ccccc3)c2=O)cc1 (centres undefined) | 18% | 13µM* | -22% | i | ? | -24%
CCCCCCOc1ccc(/C(C)=N/NC2=NCCN2)cc1[N+](=O)[O-] | · | ? | 20µM* | 18µM* | ? | ?
COc1ccccc1C/C(N)=N/OC(=O)c1cccc([N+](=O)[O-])c1 | 30% | 10µM* | 13% | i | -24% | ?
COc1ccc(N=C2S/C(=C\c3ccc(N4CCOCC4)o3)C(=O)N2CCc2c[nH]c3ccccc23)cc1 | · | 6.3µM* | · | · | 5µM* | ·
COCC1CCCN(Cc2ccc3c(c2)CN(C(=O)c2cccnc2OC)CCO3)C1 (centres undefined) | · | · | · | i | · | ·
O=C(NCCS(=O)(=O)c1ccc(C(F)(F)F)cn1)c1ccc(Cl)cc1 | 2% | · | · | · | · | ·
Cc1cc(Cl)ccc1NC(=S)NCC(O)c1ccccc1 (centres undefined) | -3% | ? | -1% | ? | ? | 7%
O=C(NNC(=O)c1cnccn1)c1ccc(Cl)cc1 | -27% | 8.9µM* | -12% | i | 16µM* | 12%
O=C(CCC(=O)Nc1ccc(Br)cc1)N/N=C/c1ccccc1F | 6% | -11% | 1.8µM* | i | -2% | -25%
CCOC(=O)Cc1csc(N/N=C/c2ccccc2)n1 | -24% | 16µM* | -3% | i | -28% | -6%
COc1ccc(OC)c(-c2csc(N(C)C(=O)c3ccco3)n2)c1 | -19% | 14% | -5% | 35µM* | -7% | -4%
COc1cccc2cc(C(C)N(CCCN3CCOCC3)C(=S)Nc3ccc(C)cc3)oc12 (centres undefined) | -3% | 40% | 16% | i | -10%[10 µM] | 1%
O=C(CSc1c2c(nc3ccc(Cl)cc13)CCCC2)N1CCCCC1 | · | · | -54% | · | · | ?
Cc1cccc2sc(NNC(=O)c3ccc(S(=O)(=O)N4CCc5ccccc5C4)cc3)nc12 | ? | -32% | -34% | ? | ? | 11µM*
COc1ccc(OCCCC(=O)Nc2ncn[nH]2)cc1 | -18%[11.3 µM] | -5% | 9% | i | 1%[10 µM] | 10%
O=c1cc(-c2ccccc2)oc2c1CCCC2 | 8% | · | -13% | i | · | 1%
COc1cc(-c2nc3ccccn3c2/N=C/c2cccc(F)c2)ccc1O | 0% | -2% | -1% | i | -16% | 4%
COc1ccc(C(NC(=O)c2cccnc2)c2cc(Cl)c3cccnc3c2O)cc1OC (centres undefined) | 16µM* | 2µM* | -102% | i | 4µM* | ?
O=C(CSc1nnnn1-c1cccnc1)Nc1cccc(Cl)c1 | -15% | -5% | -7% | i | 7% | 26%
Cc1ccc(-c2csc3ncnc(Oc4ccc5c(C)cc(=O)oc5c4)c23)cc1 | -8% | 22% | -7% | i | -13% | ?
COC(=O)c1cc(O)cc(OC)c1Oc1cc(C)cc(O)c1C(=O)O | ? | 0% | -27% | i | 7.1µM* | -26%
